# Screens from PubChem.
# Compounds with a hit are over-represented: about 17% of the library has one in this group of screens.
# DT40 TDP1 CPT: DT40-hTDP1 cell growth loss with CPT; chicken DT40 Tdp1-/-;hTDP1 cells + 20 nM CPT, ATP luminescence, 48 h; Potency, µM (top dose mostly 46.2 µM), for the others: at the highest dose activity change, negative = growth inhibition, usual class: inhibitors; hit rate 12% among 420,000; AID 686979; also: % is scaled to controls: 0 for no effect and ±100 for the full control effect; nearly all actives have a fitted effect of over 55% in size
#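 Chicken DT40 Tdp1-/- cells stably complemented with human TDP1 were seeded at 400 cells/well in medium containing 20 nM camptothecin, exposed to pin-transferred compounds, and grown at 37 °C for at least 48 hr. Viability was read as ATP luminescence.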
# HT1080NT lethal: kills 2HG-producing HT-1080-NT fibrosarcoma cells. HT-1080-NT fibrosarcoma viability, CellTiter-Glo ATP luminescence, 48 h. Potency, µM (doses to about 46.1 µM), without a hit: at the top dose activity, negative = less viability, most hits filed as cytotoxic. hit rate 1.6% among 360,000;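 also: NT is the 2HG producing partner of a matched IDH1 knockdown line; 0% = DMSO-treated cells and -100% = media-only wells without cells; nearly all actives have a fitted effect of over 55% in size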
#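 Toxicity toward the 2HG-producing NT line was scored as %Activity, normalised to DMSO and no-cell wells, from CellTiter-Glo luminescence after 48 hours' treatment.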
# HepG2 tox: kills HepG2 cells in TGF-b inhibitor counter-screen | HepG2 CAGA-GFP viability, ATP luminescence, 18 h | Potency, µM (series often up to 46.1 µM), without a hit: at the top dose activity change, negative = cytotoxicity, usual class: cytotoxic | hit rate 0.76% among 410,000 | AID 588856
#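 CellTiter-Glo luminescence gave cytotoxicity after 18 hours at 37 degrees C. The cells were HepG2 CAGA-GFP in 1% FBS DMEM, stimulated with 500 pg/mL TGF-beta after compound addition. %Activity was normalised to no-cell wells (complete cell-killing) and DMSO (no toxicity), and curves were fitted and classified.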
# HT1080 IDH1KD tx: HT-1080 IDH1 knockdown cell toxicity (counter line); HT-1080 IDH1 knockdown viability, ATP luminescence, 48 h; Potency, µM (series often up to 46.1 µM), without a hit: top-dose activity, negative = toxicity, usual class: cytotoxic; hit rate 2% among 360,000; AID 686971;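 also: 0% = DMSO wells and -100% = cell-free medium wells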
#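 Luminescent ATP read-out (CellTiter-Glo, 10 min at room temperature) after 48 h compound exposure at 37 °C gave viability of IDH1-knockdown HT-1080 cells. Activity was normalised to DMSO and cell-free wells, then fitted as concentration-response curves.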
# DT40 TDP1 no CPT: qHTS for Inhibitors of human tyrosyl-DNA phosphodiesterase 1 (TDP1): qHTS in cells in absence of CPT; DT40 Tdp1-/- hTDP1 cells, no CPT, ATP luminescence, 48 h; Potency, µM (highest dose often 46.2 µM), inactives show at the highest dose activity change, negative = growth inhibition, usual class: inhibitors; hit rate 15% among 420,000; also: % is scaled to controls: 0 for no effect and ±100 for the full control effect; nearly all actives have a fitted effect of over 55% in size
#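 Stably hTDP1-transfected Tdp1-null chicken DT40 cells were treated with library compounds minus camptothecin and grown for at least 48 hr at 37 °C, after which cellular ATP was quantified by luminescence.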
# TGFb SMAD3 inh: blocks TGF-b signaling. hit rate 1.2% among 410,000. Potency, µM (series often up to 46.1 µM), for inactives: at the highest dose activity, negative = inhibition, hits mostly inhibitors. AID 588855. HepG2 CAGA-GFP TGF-b/SMAD3 reporter, GFP fluorescence, 18 h; TGF-beta stimulated, 500 pg/mL final; also: % is scaled to controls: 0 for no effect and ±100 for the full control effect; nearly all actives have a fitted effect of over 65% in size
#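 HEPG2 CAGA-GFP reporter cells (1000/well, DMEM with 1% FBS) received compounds, then recombinant TGF-beta at 500 pg/mL final for 18 hours at 37 degrees C. Per-cell GFP summed per well was normalised to unstimulated and stimulated DMSO controls before curve fitting.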
# * hit, by the source's call; ? = inconclusive; · = no result given; [ ] = remark or other dose. Calls follow the shape of the dose curve; as a rule, active = well fitted curve in the direction sought with a large enough effect; inconclusive = small, poorly fitted or top-dose-only effect, or another doubt; inactive = no such curve, though single readings can be large; an effect the other way counts as inactive or inconclusive. Potency is read from the fitted curve at half-maximal effect.
SMILES,DT40 TDP1 CPT,HT1080NT lethal,HepG2 tox,HT1080 IDH1KD tx,DT40 TDP1 no CPT,TGFb SMAD3 inh
CN(C)CCCNC(=O)c1cc(S(=O)(=O)N2CCOCC2)ccc1F,9.2%,5.1%,6.2%,2.2%,-4.1%,-7.1%
COC(=O)C(=O)C/C(=N/Nc1ncnc2ccccc12)c1ccc(Cl)cc1,?,?,-49.0%,?,?,?
CC(C)OC(=O)c1ccc(NC(=O)CSc2nc3ncccc3[nH]2)cc1,8.2µM*,-23.1%,-9.4%,-18.8%,13µM*,-21.2%
CCC(=O)N1CCc2cc(Br)cc(S(=O)(=O)N3CCN(c4cccc(Cl)c4)CC3)c21,1.7%,·,-0.8%,·,-14.4%,-15.6%
COc1ccc(/C=C/C(=O)c2ccc3c4c(cccc24)CC3)cc1OC,20.6µM*,?,-55.9%,16.4µM*,16.4µM*,?
COc1ccccc1CCNC(=O)c1cccn1-c1nnc(N2CCCC2)s1,?,·,-3.7%,·,?,0.0%
COc1ccc(CCNCC(O)Cn2c3ccccc3c3ccccc32)cc1OC (configuration not stated),13µM*,-6.0%,11.2µM*,23.1µM*,11.6µM*,?
COc1cc(/C=C2\SC(=Nc3ccccc3OC)NC2=O)ccc1O,?,4.11µM*,-20.0%,7.31µM*,?,15.9%
CCOc1ccc(CNC(=O)c2ccc(Sc3ccc(C)cc3)c(NC(C)=O)c2)cc1OC,-22.7%,-2.2%,0.9%,-7.7%,?,?
COc1ccc(-n2c(NCCN(C)C)nc3sc4c(c3c2=O)CCCCC4)cc1,?,-26.6%,-38.7%,-20.8%,16.4µM*,4.0%
O=c1c(CCc2ccccc2)nc2cnc(N3CCOCC3)nc2n1C1CC1,?,·,·,·,-11.0%,·
CCC1CN(C(=O)N2CCC(C(=O)NCc3ccccc3C)CC2)c2ccccc2O1 (configuration not stated),18.4µM*,0.0%,6.4%,-3.0%,20.6µM*,-22.4%
COc1cc(-c2nnn(CC(=O)Nc3ccc(OC(F)(F)F)cc3)n2)cc(OC)c1OC,20.6µM*,·,-28.7%,·,7.31µM*,?
CCC1CN(CC(=O)NCc2n[nH]c3c2CCCCC3)Cc2cc(OC)ccc2O1 (configuration not stated),16.9%[9.04 µM],·,·,·,?,·
O=c1[nH]c2ccc(NS(=O)(=O)c3ccc(F)cc3)cc2s1,-0.3%,·,-27.5%,·,?,?
CSCCC(NS(=O)(=O)c1ccccc1)C(=O)OCc1cc(=O)oc2cc(O)ccc12 (configuration not stated),?,-3.5%,2.0%,-7.6%,?,-2.2%
COc1ccc(NC(=O)C2Cc3c(-c4cccc(F)c4)ccnc3O2)cc1 (configuration not stated),20.6µM*,-6.6%,-3.3%,?,?,26.8%
CC1=C(C(=O)OC2CCCC2)C(c2coc3ccccc3c2=O)C2=C(CCCC2=O)N1 (configuration not stated),-18.7%,-6.5%,-14.0%,9.3%,0.411µM*,27.3%
CCOC(=O)CSc1cc(C)c(C#N)c2nc3ccccc3n12,?,-0.4%,-0.1%,6.0%,23.1µM*,-15.1%
CC1(C)SC(=S)N(/N=C/c2ccc(O)cc2)C1N(O)C(=O)Nc1ccc([N+](=O)[O-])cc1 (configuration not stated),23.1µM*,?,-45.3%,?,?,?
CCC(C)[C@H]1O[C@]2(C=C[C@@H]1C)C[C@@H]1C[C@@H](C/C=C(\C)[C@@H](O[C@H]3C[C@H](OC)[C@@H](O[C@H]4C[C@H](OC)[C@H](NC(C)=O)[C@H](C)O4)[C@H](C)O3)[C@@H](C)/C=C/C=C3\CO[C@@H]4[C@H](O)C(C)=C[C@@H](C(=O)O1)[C@]34O)O2 (some centres not stated),4.22µM*,·,·,·,2.66µM*,·
COc1ccc(S(=O)(=O)N2CCC(O)(c3ccc(Cl)cc3)CC2)cc1,-16.6%,-15.4%,-25.6%,?,-28.3%,?
O=C(Nc1nc(-c2ccc(S(=O)(=O)N3CCCC3)cc2)cs1)c1ccco1,23.1µM*,-6.2%,-23.4%,-21.6%,18.4µM*,-12.3%
CCCC(=O)N1CCC1(C)C(=O)Nc1ccc2nccnc2c1 (configuration not stated),?,11.1%,-17.1%,9.9%,-20.0%,-6.4%
C[N+](C)(C)CCN1CCc2ccccc21,-5.8%,12.1%,·,3.6%,-18.5%,·
SMILES,DT40 TDP1 CPT,HT1080NT lethal,HepG2 tox,HT1080 IDH1KD tx,DT40 TDP1 no CPT,TGFb SMAD3 inh
Cc1ccc(NC(=O)Cn2nnc(-c3ccccc3NC(=O)c3cccs3)n2)cc1,0.651µM*,1.16µM*,-5.4%,1.16µM*,0.82µM*,-6.1%
N#Cc1cc(C(=O)c2cc(Br)ccc2O)cn(C2CCCCC2)c1=O,12.6µM*,2.2%,-15.6%,-22.8%,20µM*,?
Cc1ccc(C)c(Cn2nnc3c(=O)[nH]c(C4CCN(S(=O)(=O)c5ccc(S(=O)(=O)NC6CC6)cc5)CC4)nc32)c1,?,?,-18.6%,?,18.4µM*,?
COc1ccc2c(c1)c(C(=O)N/N=C/c1ccc(Br)cc1)c(C)n2C,10.3µM*,?,-13.2%,18.4µM*,10.3µM*,-28.7%
CCOC(=O)Nc1c(C(=O)OC)[nH]c2cc(OC)ccc12,?,-10.9%,-67.8%,-8.3%,20.6µM*,?
CCN(CC)CCNC(=O)c1ccc(NC(=O)C2CCN(c3ncnc4sc(C)c(C)c34)CC2)cc1,18.4µM*,?,-43.7%,?,23.1µM*,?
CCc1nc(SCC(=O)c2ccccc2)c2ccccc2n1,?,-0.8%,-19.3%,-7.0%,13µM*,-2.9%
COc1ccccc1OCCNc1nc2c(c(=O)n(C)c(=O)n2C)n1C,29.1µM*,7.7%,7.5%,8.6%,18.4µM*,-3.7%
Cc1ccccc1CN1[C@H](C)[C@H](c2ccccc2)OCCS1(=O)=O,?,·,-6.3%,·,12.6µM*,?
COC(=O)c1nc(-c2ccccc2)nc(-c2ccccc2)c1C(=O)OC,12.8%,-0.4%,-15.7%,4.1%,-13.0%,13.2%
O=C(NC1CCCc2ccccc21)c1ccccc1 (configuration not stated),-17.6%,1.6%,-8.5%,-6.9%,?,-4.7%
Cc1cccc(C)c1-n1nnnc1C1c2ccccc2C(=O)N1CCCn1ccnc1 (configuration not stated),0.0%,17.5%,·,9.1%,-25.0%,·
Cc1ccc(-c2nnc3sc(C4COc5ccccc5O4)nn23)cc1 (configuration not stated),?,-3.8%,8.0%,2.6%,23.1µM*,21.3%
CCOC(=O)CCn1c(=O)c2cccn2c2cccnc21,-2.4%,·,-19.5%,·,-6.4%,·
NC(N)=NC(N)=Nc1ccc(SC(F)(F)F)cc1,10.3µM*,-14.7%,-26.5%,-15.3%,9.2µM*,-12.3%
COc1ccc(-c2cc(C)no2)cc1S(=O)(=O)NCCCN1CCCCCC1,-11.7%,-9.3%,-3.7%,-2.2%,-2.9%,-26.2%
